Screens (PubChem BioAssay)
An excerpt weighted towards active compounds, which were near 7.1% of everything screened.
MARV entry inh: blocks Marburg virus binding or cell entry; Marburg virus pseudotype entry/binding inhibition, cell-based; Potency, µM (titrated, usually from 49.2 µM), usual class: inhibitors; actives 6.5% (n = 18,000); AID 720532
Lassa entry: Lassa virus entry inhibition | Lassa virus pseudotyped entry inhibition, cell-based qHTS | Potency, µM (doses to about 49.2 µM), usual class: inhibitors | actives 4.1% (n = 18,000)
A number is an active result; ! = not confirmed by another sample; [ ] = remark or other dose. The call rests on the fitted dose curve; tested in HEK293 cells.

C=C(C)CN1CC[C@@]23c4c5ccc(O)c4O[C@H]2c2[nH]c4ccccc4c2C[C@]3(O)[C@@H]1C5 was read as MARV entry inh 22µM and Lassa entry inconclusive.
COCC=CC1=CC2=CC(=O)C(C)(OC(=O)c3cnc4ccccc4n3)C(=O)C2=CN1CC1CC1 (centres undefined) was read as MARV entry inh inactive[8.59 µM] and Lassa entry inactive[8.59 µM].
Screening Nc1nc(-c2ccccn2)c(-c2ccc3ncccc3n2)s1 returned MARV entry inh inactive and Lassa entry inactive.
Screening CC(=O)OC[C@H]1O[C@H](CCON=C(C)CCN2CCCCc3nc(C)c(C)cc32)C=C[C@H]1OC(C)=O returned MARV entry inh inactive[8.59 µM] and Lassa entry inactive[8.59 µM].
`Fc1ccc(-c2nn3ncccc3c2-c2ccnc(Nc3ccc4c(c3)OCCO4)n2)cc1` gave MARV entry inh 0.89µM and Lassa entry inconclusive.
Screening CN(C)CC/C=C1/c2ccccc2Sc2ccc(Cl)cc21 returned MARV entry inh 17.8µM and Lassa entry inconclusive.
For COc1cc(OC)c2c(-c3cccc(-c4ccc(N(C)C)cc4)c3)cc(=O)oc2c1 the results were MARV entry inh 3.5µM and Lassa entry inconclusive.
For CC1CC[C@@]2(OC1)OC1CC3C4CC[C@@H]5CC(O)CC[C@@]5(C)C4CC[C@]3(C)C1C2C (some centres undefined) the results were MARV entry inh inactive and Lassa entry inactive.
`CCCCCCCCCc1ccc(OCCOCCO)cc1` gave MARV entry inh inconclusive and Lassa entry 11µM.
For COc1cccc2c1[C@H](C=Cc1ccccc1)[C@@H]([C@H](O)COC(C)=O)OC2 the results were MARV entry inh inactive[8.59 µM] and Lassa entry inactive[8.59 µM].
For CC1=C[C@@H]2c3cccc4[nH]cc(c34)C[C@H]2N(C)C1 the results were MARV entry inh inactive and Lassa entry inactive.
Screening C[C@@H]1[C@@H]2Cc3ccc(O)cc3[C@@]1(C)CCN2CCc1ccccc1 returned MARV entry inh 20µM and Lassa entry inconclusive.
`CCCCCCCCCC[N+](C)(C)CCCCCCCCCC` gave MARV entry inh inconclusive and Lassa entry 25µM.
Screening CCCCC(C=O)NC(=O)C(CC(C)C)NC(=O)OCc1ccccc1 (centres undefined) returned MARV entry inh inconclusive and Lassa entry inactive.
`Fc1ccc(C(c2ccc(F)cc2)N2CCN(C/C=C\c3ccccc3)CC2)cc1` gave MARV entry inh 14µM and Lassa entry inconclusive.
Screening CN1CC[C@]2(C)c3cc(O)ccc3N(C)[C@@H]12 returned MARV entry inh 11µM and Lassa entry inactive.
NCCNC(=O)c1ccc(Cl)cc1 was read as MARV entry inh inactive and Lassa entry inactive.
`COc1cc(OC)c2c(-c3cccc(-c4ccc(CO)cc4)c3)cc(=O)oc2c1` gave MARV entry inh 1µM and Lassa entry inconclusive.
For CCCCN1CC(COc2ccccc2)Oc2cc(Br)ccc2S1(=O)=O (centres undefined) the results were MARV entry inh inconclusive and Lassa entry inactive.
`CCN(CC)CCCN=C1NC(c2cccc(C(F)(F)F)c2)C(C(=O)OC)=C(C)N1CC` (centres undefined) gave MARV entry inh inactive[8.59 µM] and Lassa entry inactive[8.59 µM].
Screening C[C@@H]1CC2=CCCC2[C@]2(O1)C(=O)N(Cc1ccc(F)cc1)c1cccc(Br)c12 (some centres undefined) returned MARV entry inh inactive[8.59 µM] and Lassa entry inactive[8.59 µM].
C[C@@H]1C[C@@H]([C@@H](C)CC2CC(=O)NC(=O)C2)C(=O)[C@@H](C)C1 was read as MARV entry inh 5.01µM and Lassa entry 4.47µM.
COc1ccc(COC(=O)NN=C2C[C@@H](O)[C@@H](O)[C@@H]3[C@H]4C(=O)N(C5CCCCC5)C(=O)[C@@H]4CC[C@@H]23)cc1 was read as MARV entry inh inactive[8.59 µM].
Screening CC(=O)C1=C(C)N(CCC=Cc2ccccc2)C(=O)NC1c1ccccc1 (centres undefined) returned MARV entry inh inconclusive and Lassa entry inactive[8.59 µM].
CC[C@@H](C)[C@@H](CO[C@@H](Cc1ccccc1)C(=O)N[C@@H](CCS(C)(=O)=O)C(=O)OC(C)C)NC[C@@H](N)CS was read as MARV entry inh 10µM and Lassa entry inactive.
For CCCCCCCCCCC1=C(C)C(=O)C(OC)=C(OC)C1=O the results were MARV entry inh inactive and Lassa entry inactive.
CC[C@H]1OC(c2ccccc2)[C@H](C)[C@H]2O[C@@H]2[C@@H]1C(=O)OC (some centres undefined) was read as MARV entry inh inactive[8.59 µM] and Lassa entry inactive[8.59 µM].
`COC(=O)[C@H](NC(=O)c1cc(-c2ccccc2)nc2ccccc12)c1ccccc1` gave MARV entry inh inactive and Lassa entry inconclusive.
For CC(C)C[C@H](NC(=O)[C@@H](O)[C@H](N)Cc1ccccc1)C(=O)O the results were MARV entry inh inactive and Lassa entry inconclusive.
C=CC[C@@H]1C=C[C@@H](Oc2ccc(OC)cc2)[C@H](COC(=O)c2ccc(Br)cc2)O1 was read as MARV entry inh inactive[8.59 µM] and Lassa entry inactive[8.59 µM].
`O=C(Nc1n[nH]c2nc(-c3ccco3)c(Br)cc12)C1CC1` gave MARV entry inh inconclusive and Lassa entry inactive.
Screening C[C@@H]1CC[C@H]2C(=O)N(Cc3ccccc3)C[C@@H](O)CN2[C@@H]1c1cccc(Br)c1 returned MARV entry inh inactive[8.59 µM].
COc1ccc2c(c1)C13CCCC[C@@H]1C(C2)N(C)CC3 (some centres undefined) was read as MARV entry inh inconclusive and Lassa entry inactive.
`OC[C@H]1O[C@H](c2ccccc2)C=C[C@H]1OCc1cccc(Br)c1` gave MARV entry inh inactive[8.59 µM] and Lassa entry inactive[8.59 µM].
Screening C[C@H]1[C@@H](c2ccccc2)Oc2c(Cl)cccc2S(=O)(=O)N1Cc1ccc(Cl)cc1 returned MARV entry inh inactive and Lassa entry inactive.
Screening CCCNC[C@H](O)COc1ccccc1C(=O)CCc1ccccc1 returned MARV entry inh 8.9µM and Lassa entry inactive.
CC(C)N1C(=O)[C@@H]2CSCCS(=O)(=O)N2C1=O was read as MARV entry inh inactive and Lassa entry inactive.
Screening CC[C@H]1C[C@@H]2C[C@H]3c4[nH]c5ccc(OC)cc5c4CCN(C2)[C@@H]13 returned MARV entry inh 28µM and Lassa entry inactive.
Screening CCCCCCCC=CC1=CC2(C)CC1(C)C(CCCCCCC)CC2=O (centres undefined) returned MARV entry inh inconclusive and Lassa entry inactive[8.59 µM].
Screening O=C1[C@@H]2[C@H]3[C@H](O)[C@H](O)CC(=NOC[C@@H](O)COCc4ccco4)[C@H]3CC[C@H]2C(=O)N1c1ccc(F)cc1F returned MARV entry inh inactive[8.59 µM] and Lassa entry inactive[8.59 µM].
Screening COC[C@@H](OC(C)=O)[C@H]1OCc2ccccc2[C@H]1C=Cc1ccccc1 returned MARV entry inh inactive[8.59 µM] and Lassa entry inactive[8.59 µM].
For CO[C@H]1[C@H](NC(=O)c2ccsc2)c2ccccc2C12CCN(Cc1cnn(C)c1C)CC2 the results were MARV entry inh inactive and Lassa entry inactive.
Screening C=CCOC(=O)C(C(C)=O)[C@@H](NC(=O)OC)c1ccco1 (some centres undefined) returned MARV entry inh inactive[8.59 µM] and Lassa entry inactive[8.59 µM].
For CCC(O)c1ccccc1 (centres undefined) the results were MARV entry inh inactive and Lassa entry inactive.
`CCCCCCN1C[C@H](O)[C@@H](n2cc(COC(=O)c3ccccc3)nn2)C[C@H]1c1ccccc1` gave MARV entry inh inconclusive and Lassa entry inactive.
